The record followed here is PubChem BioAssay.

A short description of experiment [1]: inhibitors of TNFa-induced NFkB p65 translocation, primary screen, imaging, HUVEC, MLSMR starter and 10KST1 sets (AID 438;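 active = inhibition above 20% together with a positive visual image hit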;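 also: compound added about 3h40 before a 20 min TNFalpha stimulation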;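 as to inhibition: signal is the nuclear over cytoplasmic p65 intensity ratio per well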). Conditions: HUVEC TNFa-induced p65 nuclear translocation; cell count: measured here: nuclei count (cytotoxicity indicator), at 2.08 µM; inhibition: at 2 µM, stronger effect = higher value, 0% TNFa-plus-vehicle, 100% no-TNFa wells.
The nature of experiment [2]: inhibitors of mutant huntingtin aggregation, primary screen, imaging, exon1htt(103Q)mCFP cells, high-content imaging (AID 483;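 active = visual image review flags a hit and inhibition of aggregation exceeds 20%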;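 also: compound exposure lasted 3 days before fixation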;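 as to nuclei count: percent of the per-plate median nuclei count of sample wells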). The following applies: exon1htt(103Q)mCFP cell line, aggregate imaging, at 2 µM; inhibition of aggregation: stronger effect = higher value; nuclei count: measured here: cell count, toxicity.
Experiment [3] is described as follows: inhibitors of E-selectin induction by TNFa, primary screen, imaging, HUVEC, immunofluorescence, MLSMR starter and 10KST1 sets (AID 487;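 active = visually confirmed hit in the image check and inhibition above 20%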;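 as to inhibition: signal is fraction of cell area covered by stained E-selectin grains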;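 as to nuclei count: 100% = median nuclei count of all wells on the same plate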). Conditions: HUVEC TNFalpha-induced E-selectin immunofluorescence imaging, at 2 µM; inhibition: stronger effect = higher value; nuclei count: measured here: cell number, toxicity.
Experiment [4] in a line: DUSP6 inhibitors restoring Erk phosphorylation by chemical complementation, primary imaging in DUSP6-transfected HeLa (AID 609;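 active = compounds giving at least 50% inhibition in the cell-based MKP-3 phosphatase rescue imaging test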;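 as to inhibition: phospho-Erk level distribution per well compared with pooled transfected vehicle control wells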). Conditions: HeLa MKP-3 transfected, phospho-Erk imaging KS statistic, at 10 µM, cells stimulated with TPA for 15 min.
Experiment [5] concerns the target Dual specificity protein phosphatase 6 (Homo sapiens) (UniProt Q16828). The experiment is described as above. Conditions: HeLa MKP-3 transfected, phospho-Erk imaging KS statistic; at 10 µM; stronger effect = higher value; cells stimulated with TPA for 15 min.
For experiment [6], the target named is Voltage-gated potassium channel subunit beta-2 (Rattus norvegicus) (UniProt P62483). As to the kind of experiment: KvBeta enzyme negative modulators, primary screen, biochemical, NADPH fluorescence (AID 622;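 active = fluorescence slope higher than the sample average by over 3 SD, cut at about -0.22 in these data, passing the limit was not always enough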;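 also: slope of raw intensity against log time taken from 70 to 1610 s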). The following applies: recombinant KvBeta, 4-cyanobenzaldehyde reduction, at 10 µM, stronger effect = higher value.
For experiment [7] the target is unchanged. Briefly: KvBeta positive modulators, primary screen, biochemical, NADPH fluorescence (AID 623;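 active = NADPH fluorescence slope more negative than the mean of all samples by about 3 SD, 99.7% confidence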;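 also: fluorescence intensity change per second fitted from 20 to 320 s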). Conditions: Recombinant KvBeta, NADPH fluorescence decrease slope, 10 min; at 10 µM; stronger effect = lower value.
Experiment [8] has as its target Alpha-2C adrenergic receptor (Homo sapiens) (UniProt P18825). Briefly: modulators of alpha2C/GIRK thallium flux, primary screen, cell-based, HEK293 alpha2C/GIRK1/2 (AID 624;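 active = fluorescence slope after compound addition differing from the mean of all screened samples at 99.7% confidence, in either direction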;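 also: slope of fluorescence ratio to pre-addition baseline per second over 15 to 24 s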). Conditions: thallium flux BTC fluorescence, at 10 µM, actives lie on both sides.
A short description of experiment [9]: inhibitors of larval lipid processing in zebrafish, primary screen, whole organism, PED6 fluorescence, gall bladder and intestine (AID 686).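 Also: larvae 5 to 7 days old with five fish per well; signal comes from phospholipase A2 cleavage of quenched PED6 carried via bile; overnight exposure to compound and PED6 before scoring.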 Conditions: Zebrafish larvae PED6 lipid processing, fluorescence scoring; screened at 20 µM (by protocol).
The nature of experiment [10]: inhibitors of Chlamydomonas gravitaxis, primary screen, whole organism, Chlamydomonas reinhardtii, WT vs cilia-less mutant, absorbance, 96-well (AID 463189;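 active = inhibition at or above 50% relative to wild type and mutant plate controls; inactive = inhibition below 50%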;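 also: 0% = wild type cc124 cells in DMSO and 100% = ciliumless bld1 mutant cells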). The following applies: OD600 absorbance, 2 days, at 10 µM, stronger effect = higher value.
The nature of experiment [11]: inhibitors of Sendai virus-induced IRF3 signaling, primary screen, TLR/RLR signaling modifier project, cell-based, Sendai virus stimulus, luciferase, 10K MLSCN set (AID 602276;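 active = inhibition at or above 50% at 10 µM; inactive = inhibition below 50%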;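 also: firefly luciferase from ISG56 promoter only with Renilla not read in this screen; 0% = Sendai virus plus DMSO and 100% = medium plus DMSO without virus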). The following applies: HEK293 RL24 IRF3 luciferase reporter, at 10 µM, stronger effect = higher value. A general note: In a reporter assay the amount or activity of a reporter protein is the signal.
Experiment [12] can be described thus: inhibitors of poly I:C-induced TLR3 signaling, primary screen, cell-based, poly I:C stimulus, luciferase, 10K MLSCN set (AID 602277;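 active = inhibition of the reporter signal at or above 50%; inactive = inhibition below 50%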). Conditions: HEK293-TLR3 RL24 IRF3 luciferase reporter, at 10 µM, stronger effect = higher value.
The mark [13] stands for this setting: measured here: cell density z-score.
The mark [14] stands for this setting: measured here: nuclear c-Myc green intensity z-score.
[15] abbreviates: measured here: nuclear pErk red intensity z-score, stronger effect = higher value.

Broadly, the inhibition is the change of the read-out against control, counted positive when it falls.

The source made the active and inactive calls.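 The calls were made as follows, unless noted: active = a full or partial loss of lipid-probe fluorescence in the fish gall bladder, intestine or both, judged by eye; inactive = no fluorescence loss, or compound toxic to the fish.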

Sequence of Alpha-2C adrenergic receptor (Homo sapiens) (P18825 whole entry, looked up): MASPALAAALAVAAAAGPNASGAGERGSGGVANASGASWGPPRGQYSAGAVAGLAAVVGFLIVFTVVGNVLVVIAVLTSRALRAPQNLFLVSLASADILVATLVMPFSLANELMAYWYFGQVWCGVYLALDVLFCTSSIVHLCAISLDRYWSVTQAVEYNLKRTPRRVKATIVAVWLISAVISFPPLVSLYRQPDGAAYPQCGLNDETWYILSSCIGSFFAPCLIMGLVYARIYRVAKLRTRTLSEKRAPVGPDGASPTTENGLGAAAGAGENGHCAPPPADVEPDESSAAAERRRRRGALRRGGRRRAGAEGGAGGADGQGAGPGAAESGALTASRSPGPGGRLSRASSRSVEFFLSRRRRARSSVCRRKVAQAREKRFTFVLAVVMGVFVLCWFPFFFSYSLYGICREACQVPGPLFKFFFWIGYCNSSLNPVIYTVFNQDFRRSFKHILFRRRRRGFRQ
Sequence of Dual specificity protein phosphatase 6 (Homo sapiens) (Q16828 whole entry, looked up): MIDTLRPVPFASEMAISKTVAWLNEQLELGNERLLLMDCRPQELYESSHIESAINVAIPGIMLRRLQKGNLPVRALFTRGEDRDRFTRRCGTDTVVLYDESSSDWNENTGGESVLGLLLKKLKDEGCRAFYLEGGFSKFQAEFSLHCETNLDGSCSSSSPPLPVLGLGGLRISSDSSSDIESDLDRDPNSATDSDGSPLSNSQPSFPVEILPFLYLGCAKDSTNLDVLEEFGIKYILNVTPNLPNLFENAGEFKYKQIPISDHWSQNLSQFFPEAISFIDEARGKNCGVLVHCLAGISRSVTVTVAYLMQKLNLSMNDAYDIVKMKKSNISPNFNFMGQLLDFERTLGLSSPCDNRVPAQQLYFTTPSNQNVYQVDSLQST
Sequence of Voltage-gated potassium channel subunit beta-2 (Rattus norvegicus) (P62483 whole entry, looked up): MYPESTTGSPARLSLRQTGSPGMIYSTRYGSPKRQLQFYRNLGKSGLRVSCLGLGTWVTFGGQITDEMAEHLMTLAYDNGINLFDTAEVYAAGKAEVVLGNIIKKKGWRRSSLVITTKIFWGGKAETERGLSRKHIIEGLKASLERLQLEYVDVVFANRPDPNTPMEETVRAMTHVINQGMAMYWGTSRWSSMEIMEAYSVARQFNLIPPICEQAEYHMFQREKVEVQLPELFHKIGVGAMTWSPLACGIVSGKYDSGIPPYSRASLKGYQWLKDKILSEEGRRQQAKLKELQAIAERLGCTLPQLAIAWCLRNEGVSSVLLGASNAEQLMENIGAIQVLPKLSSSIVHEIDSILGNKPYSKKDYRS

As for `CCOC(=O)CCC(=O)O[C@H]1[C@H](O[C@@H]2[C@@H](C)[C@H](O[C@H]3C[C@@](C)(OC)[C@@H](O)[C@H](C)O3)[C@@H](C)C(=O)O[C@H](CC)[C@@](C)(O)[C@H](O)[C@@H](C)C(=O)[C@H](C)C[C@@]2(C)O)O[C@H](C)C[C@@H]1N(C)C`, in experiment [1], the cell count came out at 569. For the same compound, the inhibition in experiment [1] was -5.3% (inactive); in experiment [3], -62.2% (inactive); in experiment [5] it was -4.44% (inactive); in experiment [10] it was 64.6% (active); in experiment [11] it was 20.3% (inactive); in experiment [12], 31.3% (inactive). Besides, in experiment [2], the inhibition of aggregation was 0.8% (inactive). Moreover, the nuclei count in experiment [2] turned out to be 105%; in experiment [3], 115%. In addition, the z-score is -0.734 in [4] (setting [13]), -0.933 in experiment [4] (setting [14]) and 0.00972 in experiment [4] (setting [15]). For the same compound, in experiment [6], the fluorescence slope was -0.495 (inactive). Besides, the NADPH fluorescence slope in [7] is -5.4e-05 (inactive). Further, in experiment [8], the slope is 0.0056 (inactive). For the same compound, the compound was called inactive in experiment [9].

Take `O=C(O)c1ccc(COc2c(F)c(F)c(F)c(F)c2F)o1`: in [1], the cell count worked out at 492. The inhibition is -12.2% (inactive) in experiment [1]; -83.7% (inactive) in experiment [3]; -3.5% (inactive) in experiment [5]; -7.74% (inactive) in experiment [10]; -5.03% (inactive) in experiment [11]; -6.07% (inactive) in experiment [12]. In addition, in experiment [2], the inhibition of aggregation is -42.8% (inactive). In addition, the results for the nuclei count in experiment [2] and in experiment [3] were 99.6% and 129%, respectively. Moreover, the z-score in experiment [4] (setting [13]) was 0.991; in [4] (setting [14]), -1.28; in experiment [4] (setting [15]), -0.83. For the same compound, in experiment [6], the fluorescence slope is -0.433 (inactive). Moreover, the NADPH fluorescence slope in experiment [7] was -0.000148 (inactive). Besides, the slope in experiment [8] is 0.00486 (inactive). Moreover, the result in experiment [9] was inactive.

For `CC(=O)NCCCCCCNC(C)=O`, the cell count in [1] is 515. Also, the inhibition in [1] was -2% (inactive); in experiment [3], 5.3% (inactive); in [5], 10.2% (inactive); in experiment [10], 20.9% (inactive); in experiment [11], 9.84% (inactive); in experiment [12], 44.8% (inactive). Also, the inhibition of aggregation in experiment [2] was -11.6% (inactive). Moreover, the nuclei count in [2] turned out to be 101%; in experiment [3] it was 114%. For the same compound, the z-score is -1.8 in [4] (setting [13]), 0.662 in experiment [4] (setting [14]) and 0.679 in [4] (setting [15]). Moreover, the fluorescence slope in experiment [6] is -0.45 (inactive). The NADPH fluorescence slope in experiment [7] was -5.8e-05 (inactive). Also, the slope in experiment [8] was 0.00491 (inactive). Further, the result in experiment [9] was inactive.

For the compound `S=C(N=Nc1ccccc1)NNc1ccccc1`, the cell count in experiment [1] turned out to be 456. The inhibition in [1] was -24.6% (inactive); in experiment [3], -51.9% (inactive); in [5], -2.46% (inactive); in experiment [10], 12.8% (inactive); in [11] it was -11.4% (inactive); in experiment [12], -44.3% (inactive). The inhibition of aggregation in experiment [2] was 15.4% (inactive). The nuclei count in experiment [2] is 97.4%; in [3], 122%. The z-score in [4] (setting [13]) is 0.583; in experiment [4] (setting [14]), -0.233; in experiment [4] (setting [15]) it was 0.888. The fluorescence slope in experiment [6] is -0.552 (inactive). Moreover, the NADPH fluorescence slope in experiment [7] was -4.2e-05 (inactive). The slope in experiment [8] was 0.0111 (inactive). The outcome in experiment [9] was inactive.

Turning to `Cc1c(CCC#N)c(N2CCN(C3CCCCC3)CC2)n2c(nc3ccccc32)c1C#N`, in experiment [1], the cell count came out at 433. In addition, the inhibition in experiment [1] is -14.4% (inactive); in experiment [3] it was -38.1% (inactive); in [5], 13.7% (inactive); in experiment [10], 8.11% (inactive); in experiment [11], 19.2% (inactive); in [12] it was 17.3% (inactive). For the same compound, in [2], the inhibition of aggregation was 14.6% (inactive). For the same compound, the figures for the nuclei count in experiment [2] and in [3] were 98.9% and 128%, respectively. For the same compound, the z-score in experiment [4] (setting [13]) is 0.167; in experiment [4] (setting [14]) it was -0.385; in experiment [4] (setting [15]), -0.671. The fluorescence slope in experiment [6] was -0.236 (inactive). The NADPH fluorescence slope in experiment [7] is -5.2e-06 (inactive). In experiment [8], the slope is 0.00599 (inactive). In addition, the compound was called inactive in experiment [9].
